Measured values as given in ChEMBL document CHEMBL3988442, “University of Dundee, Small-Polar-MMV Screening Library” (2021).
The campaign covered roughly 48,000 compounds. About 13,000 (27%) showed an effect of 50% or more. Some of the results follow.

Tested on: Wolbachia pipientis
Assay: Anti-Wolbachia Cell-Based Screen
Assay type: functional
Parameters: scale not given: in the data most compounds retested in dose-response had high values
Settings: 5 µM

Row | SMILES | Percent Effect [%]
1 | O=C(O)c1ccc2[nH]cc(CN3CCOCC3)c2c1 | -9.058
2 | CC(NC1(CNC(=O)Cn2cccn2)CCOCC1)c1ccccc1 (stereo not drawn) | -4.179
3 | Cc1ccccc1-c1cncc(C2CCN(CC(=O)N(C)C)CC2)n1 | 124.8
4 | O=C(NCc1cnn(-c2ccc(F)cc2F)c1)C1CCCO1 (stereo not drawn) | 2.744
5 | COc1cc2[nH]c(=O)c(CN3CCC[C@H]3CO)cc2c(OC)c1OC | 3.209
6 | CCc1c(C)nc(C)nc1N1CCC(NCCSc2nnnn2C)CC1 | 11.48
7 | CN(C)C(=O)N1CC2(CCOCC2)c2cc(NC(=O)CCO)ccc21 | -8.643
8 | CC(=O)N1CCCN(C(=O)c2ccn(-c3cccc(Cl)c3)n2)CC1 | 4.023
9 | Cc1cnn(CC2CCCCN2C(=O)c2ccc3[nH]nnc3c2)c1 (stereo not drawn) | -1.412
10 | Cc1[nH]c2c(C)ccc(C)c2c1CC(=O)NCC(O)c1cccnc1 (stereo not drawn) | 0.3243
11 | O=C(NCCN1CCCCC1)c1scnc1Cl | 1.584
12 | CC(=O)Nc1nc(CN2CCn3c(nnc3C(C)C)C2)cs1 | 134.2
13 | CN(C)Cc1nnc(C2CCCN(c3ncccc3F)C2)n1C (stereo not drawn) | -23.88
14 | Cc1cccc(C)c1CCNC(=O)N1CCCC2(C1)OCCO2 | -0.05309
15 | CC(C)c1nn(C)c(N(C)C)c1CNCCC(=O)N(C)C.Cl | -2.081
16 | COc1cc(N2CCC3(CCCN3Cc3ccn(C)n3)CC2)ncn1.O=C(O)C(F)(F)F | -11.95
17 | Cn1nc(CNC(=O)C2COc3ccccc3O2)cc1C1CC1 (stereo not drawn) | -7.331
18 | CCC1CN(C(=O)c2ccc(=O)[nH]n2)CCC(=O)N1Cc1ccccc1 (stereo not drawn) | 3.625
19 | Cc1nc2ncc3c(=O)n(C)ccc3n2n1 | 126.9
20 | CCC(C)N1Cc2c(C(=O)N3CCOCC3)nn(C)c2C1.O=C(O)C(F)(F)F (stereo not drawn) | 101.3
21 | CNCc1cc(F)ccc1Oc1ccc(Cl)cc1 | 118.2
22 | COc1ccc(C(C(=O)O)N2CCCN(C3CCCC3)CC2)cc1OC (stereo not drawn) | 14.25

Row | SMILES | Percent Effect [%]
23 | COc1cnc(C2(O)CCN(C(=O)c3ccncc3)CC2)c(OC)n1 | -4.993
24 | C[C@]1(O)CN(Cc2cccc(C(=O)O)c2)CC[C@@H]1Oc1cccc(F)c1 | 113.2
25 | CC(C)C(C(=O)N1CCCN(c2cccnn2)CC1)n1cncn1 (stereo not drawn) | 101.3
26 | COCCNC(=O)c1ccc(NCc2csc(C)n2)cc1Cl | 103.1
27 | O=C(O)c1cc(-c2cccnc2)cc(S(=O)(=O)N2CCCCCC2)c1 | -2.874
28 | Cc1nc(CN2CCCC(Cn3cncn3)C2)no1 (stereo not drawn) | 79.74
29 | CC(C)NC(=O)[C@@H]1C[C@H](N)CN1C(=O)c1cc2c([nH]c1=O)CCCC2 | 1.783
30 | COc1cccc(OCC(=O)NS(=O)(=O)c2cc(F)ccc2F)c1 | -14.39
31 | Cc1nn2cccnc2c1C(=O)NCc1ccnc(OCC2CC2)c1 | 2.843
32 | CN1C[C@@H](NC(=O)C2CC2)C[C@H]1c1nc(-c2cnccn2)no1 | -3.142
33 | NC(=O)COc1ccc(CN2CCC3(CC2)[C@H](O)C[C@@H]3O)cc1Cl | 17.24
34 | CCc1nc(CN(C)C(=O)c2cc(NC(C)=O)ccc2Cl)no1 | -10.82
35 | COc1ncccc1CN1CCc2[nH]cnc2C1CCSC (stereo not drawn) | -5.01
36 | CCNC(=O)[C@@H]1C[C@@H](N)CN1Cc1ccc(Sc2ccc(C)cc2)o1 | 5.501
37 | COCC1CN(CCOc2ccc(Cl)cc2)Cc2c1cnn2C.O=C(O)C(F)(F)F.O=C(O)C(F)(F)F (stereo not drawn) | 128.1
38 | COc1cccc(-n2cc(-c3ccnc(NC(CO)C(C)C)n3)cn2)c1 (stereo not drawn) | 8.395
39 | O=C(NCC1CC[C@@H]2[C@@H]1OCCN2Cc1cccs1)c1ccco1.O=C(O)C(F)(F)F (stereo partly drawn) | 0.6461
40 | Cc1cccc(C2CCCCN2C(=O)CCCS(C)(=O)=O)c1C (stereo not drawn) | -5.265
41 | CN(Cc1ccco1)C(=O)NCc1nnc2n1CCC2 | 1.808
42 | CN(CC(=O)NCCc1ccccn1)C(=O)c1cccs1 | 94.6
43 | CN(C)S(=O)(=O)c1ccc(CN2CCCC2CO)o1 (stereo not drawn) | -8.26
44 | O=C(NCCCn1ccnc1)Nc1ccn(CCc2ccccn2)n1 | -2.122

Row | SMILES | Percent Effect [%]
45 | C[C@@H](NCc1cccc(Cl)c1)c1onc(-c2ccccc2)c1C(=O)O | -2.837
46 | Cc1cccc(CN2CCOC3(COCCN(CCN(C)C)C3)C2)n1.O=C(O)C(F)(F)F.O=C(O)C(F)(F)F.O=C(O)C(F)(F)F (stereo not drawn) | -6.557
47 | Cl.Cl.Cl.OC(CN1CCN(Cc2cccnc2)CC1)c1cccs1 (stereo not drawn) | -1.04
48 | C=C(C)COc1ccccc1NC(=O)N1CCOCC1CO (stereo not drawn) | 6.942
49 | COc1ccc(C2CCCN2C(=O)c2cc3c([nH]c2=O)CCC3)cc1 (stereo not drawn) | -1.742
50 | CCn1c(N)nc2cc(C(=O)NCc3ccccc3Cl)cnc21 | -4.176
51 | CN(Cc1cc(Br)c2c(c1)OCO2)Cc1cscn1 | 2.814
52 | CN(Cc1cccc(Cl)c1)C(=O)Cn1nc(-c2ccc(F)cc2)oc1=O | -8.099
53 | Cc1cnn(CC2CN(Cc3nc(C)c4ccccc4n3)CCO2)c1 (stereo not drawn) | 114.4
54 | Cc1ncccc1-c1cc2cccnc2n1CCCNC(=O)C1CC1.Cl | 102.7
55 | Cc1ccc(CN2CCc3ncc(CNS(C)(=O)=O)n3CC2)o1.O=C(O)C(F)(F)F | -0.4637
56 | CCOC(=O)NC(CNC(=O)c1ncccn1)CC(C)C (stereo not drawn) | 3.45
57 | Cc1nncn1CCNC(=O)C(C)(C)c1cccc(C(F)(F)F)c1 | 2.023
58 | CCOc1cccc2c1OCC(=O)N(c1ccc(N(C)C)cc1)C2 | 138.3
59 | Cc1cccc2nc(CN3CCCC(Cn4ccnn4)C3)cc(=O)n12 (stereo not drawn) | -2.392
60 | CCN(CC)c1ccc(C(=O)N2C[C@@H]3CC[C@H](C2)N(CCOC)C3)cc1 | 14.63
61 | CCOc1ccccc1CCNC(=O)NCC(O)c1cccs1 (stereo not drawn) | -11.69
62 | CCC(=O)N1CCc2nc3cc(OC)c(OC)cc3c(=O)n2CC1 | -9.574
63 | CN(C)[C@@H]1CN(Cc2ccco2)C[C@@H]2CCCO[C@@H]21.O=C(O)C(F)(F)F.O=C(O)C(F)(F)F | 5.089
64 | COc1ccccc1C(C)CNC(=O)c1c(C)nn(C)c1OC (stereo not drawn) | -4.025
65 | NC(=O)c1csc(N2C[C@@H](CN3CCOCC3)[C@@H](CO)C2)n1 | 103.5
66 | O=C(Cc1cccc(F)c1)NCCNCC1CNc2ccnn2C1 (stereo not drawn) | 0.2613

Row | SMILES | Percent Effect [%]
67 | COC(=O)c1ccc(OC)c(CN2CCN(CC(C)C)C(=O)C2C)c1 (stereo not drawn) | 1.65
68 | COCC(=O)NCCC(=O)N1CCN(S(=O)(=O)c2ccc(Br)cc2)CC1 | 15.42
69 | COCCO[C@H]1CCN(C(=O)c2cnoc2C)[C@H]1Cc1cnn(C)c1 | -37.67
70 | CN(C(=O)Nc1cccc(C#N)c1)C1CCN(c2ccccn2)CC1 | -13.99
71 | Cc1cc(CN2C[C@@H]3CN(C(=O)c4cccn4C)CCO[C@@H]3C2)no1.O=C(O)C(F)(F)F | 9.61
72 | Cc1ccc(C(=O)N2CC(c3cccnc3)C2)cc1N1CCNC1=O | -5.741
73 | CCCn1ncc(CN(CCN(C)C)Cc2ccsc2)c1C | 0.1145
74 | COc1ccccc1C1(CNc2nnc(C)c(C)c2C#N)CCOCC1 | 0.2404
75 | CC(C)C(=O)NC1CC2(CCN(CC(=O)N(C)C)CC2)c2ccccc21.O=C(O)C(F)(F)F (stereo not drawn) | 105.8
76 | CN(Cc1cc2n(n1)CCCN(C(=O)N1CCCC1)C2)Cc1nccs1 | 94.61
77 | Cc1cnn(CCCNC(=O)NCCC(=O)Nc2ccccc2)c1 | 97.62
78 | CCc1cc(=O)[nH]c(NC2CCN(S(=O)(=O)c3ccccc3)CC2)n1 | 74.59
79 | O=C1O[C@@H]2CN(c3ccc(Cl)cn3)C[C@@H]2N1CCc1ccc(F)cc1 | 15.74
80 | Cn1ccnc1CN1CCCC(Cc2ccccn2)C1 (stereo not drawn) | -12.05
81 | O=C(NCCC(=O)N1CCCCCC1)c1c(O)cc(F)cc1F | 4.152
82 | Cc1cc(Nc2cnccn2)cc(C2CCCNC2)n1 (stereo not drawn) | 90.08
83 | O=C(NC1CCC1)[C@@H]1CC[C@@H]2[C@@H](CCN2CCc2ccccc2)O1.O=C(O)C(F)(F)F | -17.29
84 | Cc1cc(C)nc(N2Cc3cnn(Cc4ccc(F)cc4)c3C2)n1 | 10.67
85 | O=C(c1ccnc(N2CCOC(C(F)(F)F)C2)c1)N1CCCC1 (stereo not drawn) | 104.2
86 | CC(C)NC(=O)c1ccc2nnc(C3CN(C)CCN3C)n2c1.O=C(O)C(F)(F)F.O=C(O)C(F)(F)F (stereo not drawn) | -4.33
87 | Cc1ccc(CN2CCC3(CCCN(C(=O)N(C)C)C3)C2)cc1 (stereo not drawn) | -1.979
88 | CO[C@H]1CCN(S(=O)(=O)c2cn(C)cn2)[C@H]1Cc1cnn(C)c1.O=C(O)C(F)(F)F | -3.902

Row | SMILES | Percent Effect [%]
89 | CC(c1ccco1)N(C(=O)c1cccc(C#N)c1)C1CC1 (stereo not drawn) | -7.767
90 | Cc1ccc(CN2CCOC3(COCCN(S(C)(=O)=O)C3)C2)o1.O=C(O)C(F)(F)F (stereo not drawn) | -4.149
91 | O=C(c1nnn(-c2ccc(C(F)(F)F)cc2)n1)N1CCC(O)CC1 | 4.237
92 | CC(C)N1CCc2[nH]nc(C(=O)N3CCN(C)CC3)c2C1.O=C(O)C(F)(F)F.O=C(O)C(F)(F)F.O=C(O)C(F)(F)F | -19.75
93 | CCc1nnc(CN(C)Cc2nc(-c3ccccc3Cl)oc2C)o1 | -2.214
94 | CN1CCN([C@@H]2CCN(C3CCOCC3)[C@H]2Cc2cnn(C)c2)CC1.O=C(O)C(F)(F)F.O=C(O)C(F)(F)F.O=C(O)C(F)(F)F | -4.702
95 | O=c1c2cccnc2cnn1CC(O)c1cccc(C(F)(F)F)c1 (stereo not drawn) | 6.556
96 | COCC1CN(Cc2ccc3c(c2)OCO3)Cc2ncn(C)c21.O=C(O)C(F)(F)F.O=C(O)C(F)(F)F (stereo not drawn) | 103.2
97 | CC(C)OCCC(=O)Nc1c(-c2ccc(F)cc2)ncn1C | 6.912
98 | COc1c(NS(=O)(=O)c2cc(C)ccc2C)c(C)nn1C | 9.711
99 | CNC(C(=O)N1CCC(c2nccn2C(C)C)CC1)c1ccccc1 (stereo not drawn) | 12.05
100 | Cc1nc(C)n(C2CCCN(C(=O)c3cccc4cn[nH]c34)C2)n1 (stereo not drawn) | 1.609
101 | Cc1ccn(-c2ccccc2NCc2ccccn2)n1 | 5.866
102 | O=C1N(Cc2cccc(F)c2F)CCCC1(O)CNCC1CCCCC1 (stereo not drawn) | -14.65
103 | CC(C)n1c2ccccc2c2c1cc(C(=O)N(C)C)n2C(=O)N(C)C | 90.72
104 | COc1cc(C)c(NC(=O)NCCn2cccc2)cc1OC | 2.296
105 | O=c1cc(CNCc2ccc3c(c2)OCO3)nc2ccc(Br)cn12 | 115.5
106 | CS(=O)(=O)c1ccc(-c2nc(C(=O)N3CCCC3)n3ccccc23)cc1 | 91.51
107 | Cn1ccnc1CN1C[C@H]2CN(S(C)(=O)=O)CCN2C1=O | -9.259
108 | O=C1CC(c2cccs2)Cc2[nH]c(=O)ccc21 (stereo not drawn) | 3.972
